In all, about 66,000 compounds went through this assay and about 960 (1.5%) showed an effect of 50% or more. This excerpt belongs to a sample that is enriched for strong results.
System: Trypanosoma brucei
Assay: Trypanosoma brucei 72 hour study
Assay type: functional, organism-based
Parameters: scale not given: in the data most compounds retested in dose-response had high values

SMILES: COc1ncc(-c2c(C#N)c(N)nc3c2CCc2[nH]ccc2-3)cn1
- Percent Effect (30.3 µM, […]): -6.46%

SMILES: Cn1cc(-c2c(C#N)c(N)nc3c2CCc2[nH]ccc2-3)cn1
- Percent Effect (30.3 µM, […]): 27.56%

SMILES: Cc1n[nH]c(C)c1-c1c(C#N)c(N)nc2c1CCc1[nH]ccc1-2
- Percent Effect (30.3 µM, […]): 52.57%

SMILES: CC(C)CN1C[C@H]2C[C@H](C(=O)N3CCCC3)[C@@H](C1)O2.O=C(O)C(F)(F)F
- Percent Effect (30.3 µM, […]): -50.57%

SMILES: CCc1ccc(-c2ncc3c(n2)N(C)CCN(CCN(C)C)C3=O)cc1
- Percent Effect (30.3 µM, […]): 100.5%

SMILES: CN(C)CCN1CCN(C)c2nc(-c3ccccc3)ncc2C1=O
- Percent Effect (30.3 µM, […]): 17.36%

SMILES: COc1cccc(-c2ncc3c(n2)N(C)CCN(CCN(C)C)C3=O)c1
- Percent Effect (30.3 µM, […]): 19.59%

SMILES: Cl.O=C(O)[C@@H]1CCCN1c1nccc(Nc2ccccc2)n1
- Percent Effect (30.3 µM, […]): -31.15%
- Percent Effect (10 mM, 10 mM as filed; unlikely as a test dose): -16.56%

SMILES: Cc1cc(F)ccc1-n1cc(O)c(C(=O)NCC2(O)CCC2)n1
- Percent Effect (30 µM, 30.03 µM): -18.18%

SMILES: O=C(Cn1nnn(-c2cccs2)c1=O)NCC1CCOC1 (stereo not given)
- Percent Effect (30 µM, 30.03 µM): 53.07%

SMILES: CCN(CC1CCOC1)C(=O)Cn1nnn(-c2cccs2)c1=O (stereo not given)
- Percent Effect (30 µM, 30.03 µM): -61.65%

SMILES: O=C(Cn1nnn(-c2cccs2)c1=O)N(CC1CCOC1)C1CC1 (stereo not given)
- Percent Effect (30 µM, 30.03 µM): -28.27%

SMILES: CC(Cn1cccn1)NCc1csc(COc2ccccc2)n1 (stereo not given)
- Percent Effect (30.3 µM, […]): 63.51%

SMILES: CC(Cn1cccn1)NCc1csc(Cc2ccccc2)n1 (stereo not given)
- Percent Effect (30.3 µM, […]): 32.28%

SMILES: Cc1cnn(CCCNCc2csc(COc3ccccc3)n2)c1
- Percent Effect (30.3 µM, […]): 10.81%

SMILES: c1ccc(OCc2nc(CNCCn3cccn3)cs2)cc1
- Percent Effect (30.3 µM, […]): -9.773%

SMILES: Clc1ccc(Cc2nc(CNCCn3cccn3)cs2)cc1
- Percent Effect (30.3 µM, […]): 19.22%

SMILES: c1ccc(-c2nc(CNCCn3cccn3)cs2)cc1
- Percent Effect (30 µM, 30.03 µM): -63.26%

SMILES: c1ccc(Cc2nc(CNCCn3cccn3)cs2)cc1
- Percent Effect (30.3 µM, […]): 100.2%

SMILES: CC(Cn1cccn1)NCc1csc(COc2ccc(F)cc2)n1 (stereo not given)
- Percent Effect (30.3 µM, […]): 4.13%

SMILES: Cc1cnn(CCNCc2csc(COc3ccccc3)n2)c1
- Percent Effect (30.3 µM, […]): 54.15%

SMILES: CCS(=O)(=O)N1C[C@H]2C[C@H](C(=O)N(C)C)[C@@H](C1)O2
- Percent Effect (30 µM, 30.03 µM): 9.915%

SMILES: O=C(NCC(=O)N1CCN(c2ccccc2)CC1)c1sccc1C1CC1
- Percent Effect (30 µM, 30.03 µM): 8.848%

SMILES: CCC(=O)N1CCN(CCn2cccn2)c2ncccc2C1.O=C(O)C(F)(F)F
- Percent Effect (30.3 µM, […]): -68.7%

SMILES: N#Cc1ccc(C(=O)N2CC[C@H]3[C@H]2CCN3CC2CC2)cc1.O=C(O)C(F)(F)F
- Percent Effect (30.3 µM, […]): -8.518%

SMILES: Cc1ccccc1-c1cncc(C2CCN(S(=O)(=O)N(C)C)CC2)n1
- Percent Effect (30.3 µM, […]): 23.75%

SMILES: CCC(=O)N1CCCN(Cc2cc(F)cc(Br)c2)CC1
- Percent Effect (30 µM, 30.03 µM): -27.39%

SMILES: CN1C[C@H]2CC[C@@H]1CN(C(=O)COCc1nc3cc(F)ccc3[nH]1)C2
- Percent Effect (30 µM, 30.03 µM): -9.559%

SMILES: CC(C)(C)n1ncc2c1CCCC2NCc1ccsc1 (stereo not given)
- Percent Effect (30 µM, 30.03 µM): -15.69%

SMILES: O=C(NCc1cnc2n1CCN(Cc1nccs1)CC2)C1CCC1.O=C(O)C(F)(F)F
- Percent Effect (30.3 µM, […]): -21.25%

SMILES: COCC(=O)N1CCC2(CC1)CN(CC1CC1)c1ccc(F)cc12
- Percent Effect (30.3 µM, […]): 19.77%

SMILES: CCCc1cc(NCCCC2CCOC2)n2nccc2n1 (stereo not given)
- Percent Effect (30.3 µM, […]): 14.64%

SMILES: Cc1n[nH]c(SCCNC2CCN(c3nc4ccccc4s3)CC2)n1
- Percent Effect (30 µM, 30.03 µM): -5.585%

SMILES: Cn1ccnc1SCCNC1CCN(c2nc3ccccc3s2)CC1
- Percent Effect (30 µM, 30.03 µM): -14.43%

SMILES: CCc1nccn1CCNC1CCN(c2nc3ccc(Cl)cc3s2)CC1
- Percent Effect (30.3 µM, […]): 100.4%

SMILES: Cc1csc2c(N3CCC(NCCCC4CCOC4)CC3)ncnc12 (stereo not given)
- Percent Effect (30 µM, 30.03 µM): -28.35%

SMILES: CCS(=O)(=O)CCNC1CCN(c2nc3ccc(Cl)cc3s2)CC1
- Percent Effect (30.3 µM, […]): 67.3%

SMILES: Clc1ccc2nc(N3CCC(NCCCC4CCOC4)CC3)sc2c1 (stereo not given)
- Percent Effect (30.3 µM, […]): 69.37%

SMILES: CCCc1cc(CNC2CCN(c3nc4ccccc4s3)CC2)on1
- Percent Effect (30 µM, 30.03 µM): -8.839%

SMILES: Cc1csc2c(N3CCC(NCCc4ccnn4C)CC3)ncnc12
- Percent Effect (30 µM, 30.03 µM): -26.9%

SMILES: Cc1nc(NC(=O)c2c(-n3cnnn3)sc(C)c2C)sc1C
- Percent Effect (30 µM, 30.03 µM): -45.39%

SMILES: O=C(O)C(F)(F)F.O=C(O)C(F)(F)F.c1cncc(OCc2noc3c2CN(Cc2ccco2)CC3)c1
- Percent Effect (30 µM, 30.03 µM): -42.06%

SMILES: Cc1noc(C)c1CN1CCn2cc(CN3CCCCC3)nc2C1.O=C(O)C(F)(F)F
- Percent Effect (30.3 µM, […]): -9.044%

SMILES: CCN1CCN(C(=O)c2cc(-c3cccn3C)n[nH]2)[C@H]2CS(=O)(=O)C[C@H]21
- Percent Effect (30 µM, 30.03 µM): -16.48%

SMILES: CC(C)N1CC[C@H]2[C@H](C[C@@H](Cn3cncn3)N2c2nccs2)C1.O=C(O)C(F)(F)F.O=C(O)C(F)(F)F
- Percent Effect (30.3 µM, […]): -43.04%

SMILES: COc1cccc(CN(Cc2ncc[nH]2)Cc2ccco2)c1.O=C(O)CC(O)(CC(=O)O)C(=O)O
- Percent Effect (30.3 µM, […]): -10.96%

SMILES: CSc1ccc(CN2C[C@@H]3CC[C@@](O)(c4ccc(C)cn4)[C@@H]3C2)cc1
- Percent Effect (30.3 µM, […]): 79.51%

SMILES: Cc1ccc([C@]2(O)CC[C@H]3CN(Cc4cc(C)c(O)c(C)c4)C[C@H]32)nc1.O=C(O)CC(O)(CC(=O)O)C(=O)O
- Percent Effect (30.3 µM, […]): 27.71%

SMILES: Cc1ccc([C@]2(O)CC[C@H]3CN(Cc4ccc(Cl)cc4Cl)C[C@H]32)nc1
- Percent Effect (30.3 µM, […]): -1.046%

Source: ChEMBL document CHEMBL3988442, “University of Dundee, Small-Polar-MMV Screening Library” (2021)
